MsrA inhibitor – inhibits bovine methionine sulfoxide reductase A; purified bovine MsrA, absorbance read-out; inhibition, % at 15.5 µM; actives 0.75% (n = 360,000);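 further: 0% = vehicle wells with enzyme and 100% = reference inhibitor wells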
ABCB6 inh 2 – human ABCB6 transporter inhibition | K562-ABCB6 porphyrin accumulation, flow cytometry, 1 h; hits give low values | fluorescence ratio to DMSO, % at 10 µM | actives 0.19% (n = 360,000);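 active means fluorescence ratio to DMSO below 75%, the collection mean minus 3 SD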;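 further: signal is porphyrin accumulated inside mitochondria; 100% equals median channel fluorescence of DMSO control wells; lower ratio means ABCB6 inhibition with less porphyrin fluorescence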
MsrA act – activators of bovine methionine sulfoxide reductase A; purified bovine MsrA, absorbance read-out; activation, % at 10.6 µM; actives 0.3% (n = 360,000); AID 602163; in the data active means activation above about 7.5%;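 further: 0% = vehicle and 100% = reference activator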
SMARCA2 activ – SMARCA2 function activation, primary screen. MG213 cells, MMTV-luciferase reporter, dexamethasone, overnight. activation, % at 9.1 µM. actives 1% (n = 370,000). AID 652017; in the data active means activation above about 7.8%;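 further: 0% = vehicle wells and 100% = reference activator wells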
MsrA inh confirm – confirmation of bovine MsrA inhibitors; shares compounds with MsrA inhibitor; purified bovine MsrA, absorbance read-out; inhibition, % at 15.5 µM; actives 41% (n = 2,300); AID 651822;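 further: coupled to thioredoxin reductase with NADPH and selenocystamine and DMSO as substrate; 0% = vehicle only and 100% = full effect of reference inhibitor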
An asterisk follows results filed as active. In the library only some 2.1% were active in any assay of this set; here they are far more common. Unless noted, no stated cut-off is given here; in the data, active means inhibition above about 4.5%; inactive means the rest.

COc1ccc(/C=C2\CC3(OC(=O)c4ccc(F)cc4)CCCN2C3)cc1 (centres undefined) was read as SMARCA2 activ -3.1.
For O=C(Cc1ccc(Cl)c(Cl)c1)Nc1ccc(S(=O)(=O)Nc2ccon2)cc1 the results were SMARCA2 activ -0.5.
CC(C)OC(=O)/C(=C/c1ccc2c(c1)c1ccccc1n2C)NC(=O)c1ccccc1 was read as MsrA inhibitor 4.8*, ABCB6 inh 2 92.0, MsrA act -12.8, SMARCA2 activ 2.6 and MsrA inh confirm 2.5.
CCCOc1ccc(F)cc1-c1cc(C(=O)NCc2cc(OC)cc(OC)c2)[nH]n1 was read as MsrA inhibitor -0.2, ABCB6 inh 2 98.0, MsrA act -3.1 and SMARCA2 activ -7.9.
For COc1ccc(/C=C2\SC(N)=NC2=O)cc1 the results were MsrA inhibitor 4.8*, ABCB6 inh 2 94.0, MsrA act -4.2, SMARCA2 activ 0.0 and MsrA inh confirm 5.0*.
For CNc1oc(/C=C/c2ccccc2)nc1C#N the results were MsrA inhibitor 4.8*, ABCB6 inh 2 102.0, MsrA act -4.7, SMARCA2 activ 1.0 and MsrA inh confirm 4.6*.
For Cn1c(=O)n(C)c2cc(/C=N/NC(N)=S)ccc21 the results were MsrA inhibitor 5.5*, ABCB6 inh 2 96.0, MsrA act -8.3, SMARCA2 activ -2.3 and MsrA inh confirm 4.8*.
`COC(=O)C[C@H]1CC[C@@H]2[C@@H](COc3ccc(NC(=O)c4ccno4)cc3C(=O)N2C)O1` gave SMARCA2 activ -2.7.
CN1/C(=C\C=Nc2cc(S(=O)(=O)N3CCOCC3)ccc2N2CCOCC2)C(C)(C)c2ccccc21 was read as MsrA inhibitor 7.6*, ABCB6 inh 2 136.0, MsrA act -1.0, SMARCA2 activ 0.5 and MsrA inh confirm 2.4.
`CCOc1ccc(/C=C/C2=NNC(=O)CC2)cc1` gave MsrA inhibitor 6.7*, ABCB6 inh 2 101.0, MsrA act -5.4, SMARCA2 activ -0.8 and MsrA inh confirm 3.2.
`COC(=O)C1CN(Cc2cn(Cc3ccc(OC)cc3)nn2)CCS(=O)(=O)N1Cc1ccc(Cl)cc1` (centres undefined) gave SMARCA2 activ -2.2.
Screening C[C@H](O)[C@@H]1CN2CCc3c([nH]c4c(-c5ccc6c(c5)OCO6)cccc34)[C@@H]2C[C@@H]1N(C)C(=O)Nc1ccccc1 returned SMARCA2 activ -4.1.
CCOC(=O)C(Oc1ccc2c(-c3ccc(OC)cc3)cc(=O)oc2c1C)c1ccccc1 (centres undefined) was read as MsrA inhibitor -0.5, ABCB6 inh 2 100.0, MsrA act -1.1 and SMARCA2 activ -4.5.
For CCc1ccc(S(=O)(=O)/N=C2\C=C(Nc3ccc(C(=O)O)cc3)C(=O)c3ccccc32)cc1 the results were MsrA inhibitor 63.6*, ABCB6 inh 2 109.0, MsrA act -6.8, SMARCA2 activ -4.7 and MsrA inh confirm 68.9*.
Screening COC(=O)CN(c1nc(C)c(Br)c(OC)n1)S(=O)(=O)c1ccccc1 returned MsrA inhibitor 13.3*, ABCB6 inh 2 98.0, MsrA act -3.3, SMARCA2 activ -2.1 and MsrA inh confirm 11.9*.
Screening COc1ccc(C2Nc3cccc(O)c3C(=O)N2Cc2ccccc2)cc1COc1ccc(NC(C)=O)cc1 (centres undefined) returned MsrA inhibitor 1.0, ABCB6 inh 2 93.0, MsrA act -5.6 and SMARCA2 activ -4.2.
For COc1ccc(-c2[nH]ncc2CN2CCCC2c2nonc2C)c(F)c1 (centres undefined) the results were MsrA inhibitor 8.4*, ABCB6 inh 2 101.0, MsrA act 1.4, SMARCA2 activ -3.3 and MsrA inh confirm 4.3.
Cc1ccccc1N1CCN(S(=O)(=O)c2ccc3c(c2)oc(=O)n3C)CC1 was read as SMARCA2 activ -0.5.
N#C/C(=C\c1ccc(-c2cccc(C(F)(F)F)c2)o1)C(=O)Nn1cnnc1 was read as MsrA inhibitor 4.8*, ABCB6 inh 2 96.0, MsrA act -7.1, SMARCA2 activ -1.2 and MsrA inh confirm 2.0.
CCNC(=O)C1(C)CCN1CCC(=O)c1ccc(Br)cc1 (centres undefined) was read as MsrA inhibitor 0.5, ABCB6 inh 2 102.0, MsrA act -4.0 and SMARCA2 activ -2.6.
`Cc1cc[n+](-c2[nH]c(=O)sc2/C=N/N=C(\[O-])c2ccccc2)cc1C` gave MsrA inhibitor 4.7*, ABCB6 inh 2 100.0, MsrA act -3.1, SMARCA2 activ -1.1 and MsrA inh confirm 2.0.
COC(=O)[C@]12C[C@H](CC(=O)NCC3CCCCC3)C(=O)N(Cc3cccc4ccccc34)C1=C[C@H](C(C)C)O[C@@H]2C1CC1 was read as SMARCA2 activ -1.5.
Cc1cccc(NC(=O)c2cnc3sccn3c2=O)c1 was read as MsrA inhibitor 1.9, ABCB6 inh 2 98.0, MsrA act -6.1 and SMARCA2 activ 2.1.
COC(=O)C[C@H]1CC[C@H]2[C@H](COc3ccc(NC(=O)C4CCOCC4)cc3C(=O)N2C)O1 was read as SMARCA2 activ -5.5.
`CN(C)/N=C/c1ccc(P(c2ccc(/C=N/N(C)C)o2)c2ccc(/C=N/N(C)C)o2)o1` gave MsrA inhibitor 5.4*, ABCB6 inh 2 105.0, MsrA act -6.5, SMARCA2 activ 1.0 and MsrA inh confirm 4.0.

Source: PubChem
